Compounds without any hit were thinned out: in the full panel of roughly 83,000, 20% have a hit.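 Plates (96-well) were seeded with cells, treated with compound at one concentration, and incubated for 48 hours before percent growth was determined.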 Unmarked numbers belong to inactive results. Calls of active or inactive are those of the source. The calls were made as follows: active = growth percent below 10; inactive = the rest.

17 compounds from PubChem BioAssay (NCI) can be followed below.

Holding throughout (assay): NCI-60 one-dose screen, 48 h (100 = growth as untreated, 0 = no growth, -100 = all killed)
What all share (conditions): 10 µM unless noted

Experiment [1] relates to T-47D breast.
Experiment [2] concerns BT-549 breast.
Experiment [3] relates to MDA-MB-435 melanoma.
Experiment [4] deals with SW-620 colon.
Experiment [5] relates to MCF7 breast.
In experiment [6] the test system is HCT-116 colon.
The subject of experiment [7] is KM12 colon.
Experiment [8] concerns HCC-2998 colon.

Regarding `CCn1c(Cc2ccccc2Nc2c(Cl)cccc2Cl)nnc1SCC(=O)Nc1cccc(OC)c1`, the growth in experiment [1] was 58.9%; in experiment [2], 98.8%; in experiment [3] it was 93.4%; in experiment [4] it was 85.3%; in experiment [5] it was 84%; in experiment [6], 66.5%. Besides, the growth in experiment [7] was 88%.

Regarding `Cc1ccc(Nc2cc(Cl)c([N+](=O)[O-])cc2[N+](=O)[O-])cc1`, the growth is 1.27% (active) in experiment [1]; 31.3% in experiment [2]; 10.2% in experiment [3]; 9.72% (active) in experiment [4]; 25.9% in experiment [5]; 7.86% (active) in experiment [6]. For the same compound, the growth in experiment [7] was 45.9%.

In the case of `O=C(Nc1cccc(C2=NCCN2)c1)c1ccc(N=Nc2ccc(C(=O)Nc3cccc(C4=NCCN4)c3)cc2)cc1`, the growth was 46.5% in experiment [1]; 69.1% in experiment [2]; 47.9% in experiment [3]; 70.7% in experiment [4]; 53.1% in experiment [6]; 79.4% in experiment [8]. Further, the growth in experiment [7] was 72.8%.

Turning to `CC(C)c1ccc2c(c1)CCC1C2CCCC1(C)NCc1ccccc1` (stereo not drawn), the growth is 12.8% in experiment [1]; 106% in experiment [2]; 18.2% in experiment [3]; 3.49% (active) in experiment [4]; 75.5% in experiment [5]; 60.3% in experiment [6]. The growth in experiment [7] was 23.1%.

Consider `C=C(C)[C@@H]1CC[C@]2(C(=O)O)CC[C@]3(C)[C@H](CC[C@@H]4[C@@]5(C)C[C@@H](CC#Cc6ccc(C(C)=O)s6)[C@H](O)C(C)(C)[C@@H]5CC[C@]43C)[C@@H]12`, for which the growth in experiment [1] is 51.5%; in experiment [2] it was 53.1%; in experiment [3], 81.5%; in experiment [4], 59.8%; in experiment [5], 55%; in experiment [6] it was 26%. Moreover, the growth in experiment [7] was 18.1%.

As for `N/C(=N\OC(=O)c1ccccc1)C(C(=O)NOC(=O)c1ccccc1)C1CCCCC1` (stereo not drawn), the growth in experiment [1] is 72.1%; in experiment [2], 74.4%; in experiment [3], 38.9%; in experiment [4] it was 82.1%; in experiment [5] it was 65.6%; in experiment [6], 36.7%. Besides, in experiment [7], the growth is 19.9%.

Regarding `CCCCOc1nc2ccccc2cc1/C=C/c1cc(/C=C/c2cc3ccccc3nc2OCCCC)n(-c2ccccc2)n1`, the growth was 102% in experiment [1]; 93.2% in experiment [2]; 108% in experiment [3]; 101% in experiment [4]; 99.1% in experiment [5]; 93.1% in experiment [6]. Moreover, in experiment [7], the growth was 103%.

In the case of `COc1cc(C2C(C#N)=C(N)Oc3cc4c(cc32)OCO4)cc2c1OCO2` (stereo not drawn), the growth in experiment [1] was 53.7%; in experiment [2], 34.8%; in experiment [3], -50.6% (active); in experiment [4], 29%; in experiment [5], 16.6%; in experiment [6] it was 11%. The growth in experiment [7] is 10.9%.

Consider `Cc1ccc(NC(=O)c2cc(NCc3cc(O)ccc3O)ccc2O)cc1`, for which the growth in experiment [1] was 75.6%; in experiment [2] it was 63.8%; in experiment [3] it was 106%; in experiment [4], 106%; in experiment [5], 75.7%; in experiment [6] it was 97%. Further, the growth in experiment [7] is 91%.

With `CC1=CCC2C1CC=C(C)C(CC[C@H]1[C@@](C)(O)CCC3OC(C)(C)[C@H](OC(=O)c4ccccc4)CC[C@@]31C)C2(C)C` (stereo partly drawn), the growth in experiment [1] is 74.4%; in experiment [2], 106%; in experiment [3], 86.8%; in experiment [4] it was 80%; in experiment [6], 51.5%; in experiment [8], 97.9%. Also, the growth in experiment [7] was 98.9%.

As for `CCC1=CC2CN(C1)Cc1c([nH]c3ccccc13)[C@@](C(=O)OC)(c1cc3c(cc1OC)N(C)[C@H]1[C@@](O)(C(=O)OC)[C@H](OC(C)=O)[C@]4(CC)C=CCN5CC[C@]31[C@@H]54)C2` (stereo partly drawn), the growth in experiment [1] was 76.1%; in experiment [2], -27.2% (active); in experiment [3], 2.28% (active); in experiment [4], 29.1%; in experiment [5], 8.05% (active); in experiment [6] it was -9.83% (active). For the same compound, the growth in experiment [7] is 0.29% (active).

`COc1ccccc1CNCCCN1C(=O)c2ccc3c4c(ccc(c24)C1=O)C(=O)N(CCCCNCCCN)C3=O`: the growth in experiment [1] was -45.4% (active); in experiment [2] it was 58%; in experiment [3], -70% (active); in experiment [4] it was -25% (active); in experiment [5], -41.7% (active); in experiment [6] it was -11% (active). Moreover, the growth in experiment [7] was 10.7%.

As for `COc1cc([N+](=O)[O-])cc(OC)c1OC`, the growth is 112% in experiment [1]; 108% in experiment [2]; 117% in experiment [3]; 105% in experiment [4]; 96.5% in experiment [5]; 113% in experiment [6]. For the same compound, in experiment [7], the growth was 108%.

Take `CC(C)(C)[Si](C)(C)OC1[C@@H](O[Si](C)(C)C(C)(C)C)[C@@H](CNC(=O)NC(=O)NC(=O)CCl)O[C@H]1n1cnc2c(NC(=O)Nc3ccccc3)ncnc21` (stereo partly drawn): the growth in experiment [1] was 77%; in experiment [2], 71.7%; in experiment [3] it was 76.3%; in experiment [4] it was 85.4%; in experiment [6], 17.6%; in experiment [8] it was 75.5%.

As to `Cc1ccc(C(CN(C)C)C(=O)c2ccccc2)cc1` (stereo not drawn), the growth in experiment [1] was 33%; in experiment [2], -4.79% (active); in experiment [3] it was 18.2%; in experiment [4], -53.8% (active); in experiment [5], -0.801% (active); in experiment [6], -86.4% (active). In experiment [7], the growth is 33.9%.

As for `C(=Nc1ccc(-c2ccc(N=Cc3ccccc3)cc2)cc1)c1ccccc1`, the growth was 107% in experiment [1]; 97.5% in experiment [2]; 107% in experiment [3]; 106% in experiment [4]; 89.9% in experiment [5]; 100% in experiment [6]. Also, the growth in experiment [7] was 107%.

Consider `CCN1C(=O)N(CC)C2C1NC(=O)N2/N=C/C=C/c1ccccc1` (stereo not drawn), for which the growth was 34.2% in experiment [1]; 52.1% in experiment [2]; -2.78% (active) in experiment [3]; 24.2% in experiment [4]; 19.6% in experiment [6]; 64.2% in experiment [8]. The growth in experiment [7] is 23.4%.
